According to the supplement of paper PMC8253809:
Values joined by “and” are separate entries in the source; they are usually repeats but may differ in a detail not shown here. Equal values may be shown once.

How the values were obtained:
Assay in all cases: growth inhibition (% activity, log2 RLU normalised to DMSO / staurosporine); higher = more growth inhibition
Details in all cases: 33 µM
[1] = tested on: DIPGX29 (H3.3 K27M diffuse intrinsic pontine glioma line)
How it was run: (§1)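 The growth-inhibition value comes from CellTiter-Glo luminescence, log2-transformed, normalised per plate to % activity between solvent and positive control wells, and taken as the median over replicates. Treatment of pHGG cell lines and H9-derived neural stem cells with approved drugs was at a single final concentration of about 33 μM, in triplicate, for 7 days at 37 °C, 5% CO2.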

[2] = tested on: DIPGX37 (H3.3 K27M diffuse intrinsic pontine glioma line)
How it was run: as §1

[3] = tested on: DIPGX7 (H3.3 K27M diffuse intrinsic pontine glioma line)
How it was run: as §1

[4] = tested on: DIPGX9 (diffuse intrinsic pontine glioma line)
How it was run: as §1

[5] = tested on: HGGX39 (paediatric high-grade glioma line)
How it was run: as §1

[6] = tested on: HGGX6 (H3.3 G34R paediatric high-grade glioma line)
How it was run: as §1

[7] = tested on: HNSC
How it was run: as §1

[8] = tested on: SUDIPGIV (diffuse intrinsic pontine glioma line)
How it was run: as §1

[9] = tested on: SUDIPGVI (diffuse intrinsic pontine glioma line)
How it was run: as §1

[10] = tested on: SUDIPGXIII (diffuse intrinsic pontine glioma line)
How it was run: as §1

| Compound | growth inhibition [1] | growth inhibition [2] | growth inhibition [3] | growth inhibition [4] | growth inhibition [5] | growth inhibition [6] | growth inhibition [7] | growth inhibition [8] | growth inhibition [9] | growth inhibition [10] |
| --- | --- | --- | --- | --- | --- | --- | --- | --- | --- | --- |
| CCCC1O[C@@H]2C[C@H]3[C@@H]4CCC5=CC(=O)C=C[C@]5(C)[C@H]4[C@@H](O)C[C@]3(C)[C@]2(C(=O)CO)O1 (stereo not given in full) | 2.07% | -0.133% | -1.11% | 3.67% | 3.05% | 1.13% | -0.0191% | 40.8% | -5.45% | 18.8% |
| O=c1n(CCCN2CCN(c3cccc(Cl)c3)CC2)nc2ccccn12 | 3.64% | 2.01% | 4.26% | 3.67% | 4.78% | 3.57% | 6.62% | 2.09% | 4.36% | 0.00306% |
| Cc1c(Cl)cccc1Nc1ccccc1C(=O)O | 1.71% | 2.72% | 2.88% | 2.29% | 4.47% | 2.44% | 4.89% | -2.4% | 2.85% | 0.296% |
| C[C@H](N)[C@H](O)c1cccc(O)c1 | 2.35% | 0.0235% | 1.7% | 1.54% | 5.08% | 0.73% | 3.77% | 1.73% | 4.42% | 1.04% |
| CC(=O)[C@H]1CC[C@H]2[C@@H]3CC=C4C[C@@H](O)CC[C@]4(C)[C@H]3CC[C@]12C | -0.784% | -0.0978% | -1.68% | -0.764% | -1.75% | -0.479% | -2.77% | -1.85% | -0.676% | 0.295% |
| CCC[C@H](N[C@@H](C)C(=O)N1[C@H](C(=O)O)C[C@@H]2CCCC[C@@H]21)C(=O)OCC | 1.9% | 3.94% | 2.49% | 2.02% | 2.66% | 2.59% | 0.292% | 0.563% | 1.95% | 0.674% |
| CCCCC(=O)O[C@]1(C(=O)CO)[C@@H](C)C[C@H]2[C@@H]3CCC4=CC(=O)C=C[C@]4(C)[C@@]3(F)[C@@H](O)C[C@@]21C | 2.95% | 4.71% | 0.933% | 4% | 3.19% | 1.27% | 0.754% | 0.551% | 2.82% | 2.04% |
| CN(C)CCCN1c2ccccc2Sc2ccc(Cl)cc21 | -1.92% | -1.4% | 0.129% | -1.08% | 0.279% | -2.17% | 24.1% | -0.706% | -5.1% | 2.77% |
| C[C@@H]1CN(c2c(F)c(N)c3c(=O)c(C(=O)O)cn(C4CC4)c3c2F)C[C@H](C)N1 | 0.694% | 1.71% | 3.53% | 1.04% | 1.49% | -2.08% | 33.6% | 1.6% | -0.838% | -0.539% |
| N[C@@H](CSCCCO)C(=O)O | -3.76% | -2.47% | 0.0116% | -2.7% | -4.4% | -5.11% | 22.1% | -4.19% | -9.19% | -0.641% |
| Nc1nc2ccc(OC(F)(F)F)cc2s1 | 2.99% | 4.46% | 3.41% | 4.59% | 2.04% | 2.46% | 4.46% | -0.776% | 2.57% | 1.66% |
| COc1ccccc1N1CCN(CCCNc2cc(=O)n(C)c(=O)n2C)CC1 | -0.448% | 2.3% | -0.071% | 0.0185% | 0.367% | 0.543% | 0.25% | -1.07% | -1.77% | 1.17% |
| C[C@]12CC[C@@H]3c4ccc(O)cc4C[C@@H](CCCCCCCCC[S+]([O-])CCCC(F)(F)C(F)(F)F)[C@H]3[C@@H]1CC[C@@H]2O (stereo not given in full) | 0.0636% | 0.16% | 0.804% | -0.923% | 8.06% | -1.09% | 2% | -0.255% | -0.348% | 2.55% |
| CCOC(=O)[C@H](CCc1ccccc1)N[C@@H](C)C(=O)N1[C@H](C(=O)O)C[C@@H]2CCC[C@@H]21 | -3.8% | -1.96% | -1.64% | -2.68% | -4.08% | -5.1% | 1.84% | -2.04% | -7.46% | -2.12% |
| CN1CCN(CCCN2c3ccccc3Sc3ccc(C(F)(F)F)cc32)CC1 | 14.9% | 0.958% | 12.3% | 0.94% | 7.39% | 8.55% | 9.67% | 4.53% | -3.52% | 0.946% |
| CN1CC(=O)NC1=N | 1.19% | -0.026% | 4.55% | 2.89% | 6.17% | 2.06% | 10.1% | 2.65% | 3.88% | 1.35% |
| CCCCOc1ccc(C(=O)CCN2CCCCC2)cc1 | 3.95% | 1.81% | 13% | 3.6% | 8.09% | 7.94% | 6.88% | 0.947% | 1.6% | 1.44% |
| NCCNCCNCCNCCN | 1.8% | 3.32% | 2.9% | 2.04% | 2.02% | 3.41% | 4.1% | 5.08% | 4.87% | 0.192% |
| Nc1nc(Cl)nc2c1ncn2[C@@H]1O[C@H](CO)[C@@H](O)[C@@H]1F | 14.6% | 9.43% | 17.6% | 43.6% | 20% | 12.5% | 64.4% | 45% | 2.3% | 14.3% |
| CCCCNc1ccc(C(=O)OCCN(C)C)cc1 | -1.31% | -0.907% | 0.627% | -0.979% | 5.11% | 4.5% | 0.385% | -0.481% | -2.2% | 1.02% |
| CN[C@H]1CC[C@@H](c2ccc(Cl)c(Cl)c2)c2ccccc21 | 13.3% | 6.8% | 6.25% | 4.32% | 7.5% | 7.73% | 55% | 3.54% | 6.72% | 1.68% |
| CC1(C)[C@H](C(=O)O)N2C(=O)C[C@H]2S1(=O)=O | 2.32% and -0.376% | -0.186% and 1.2% | 3.29% and 0.579% | 2.15% and 2.67% | 4.9% and 2.16% | 1.21% and -0.215% | 11.1% and 0.73% | 1.62% and -0.448% | 2.58% and 1.67% | 0.364% and -0.373% |
